Our source for the inhibition values is ChEMBL document CHEMBL1961873, “Compounds: GSK PKIS; Assays: Nanosyn kinase panel” (2012).

For assay [1], the target named is Protein kinase C gamma type (Homo sapiens) (UniProt P05129). The conditions noted are these: at 1 µM.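 Further: each value is an averaged percent inhibition of the enzyme.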
The target of assay [2] is T1, Protein kinase C iota type (Homo sapiens) (UniProt P41743).
T1 sequence (whole entry): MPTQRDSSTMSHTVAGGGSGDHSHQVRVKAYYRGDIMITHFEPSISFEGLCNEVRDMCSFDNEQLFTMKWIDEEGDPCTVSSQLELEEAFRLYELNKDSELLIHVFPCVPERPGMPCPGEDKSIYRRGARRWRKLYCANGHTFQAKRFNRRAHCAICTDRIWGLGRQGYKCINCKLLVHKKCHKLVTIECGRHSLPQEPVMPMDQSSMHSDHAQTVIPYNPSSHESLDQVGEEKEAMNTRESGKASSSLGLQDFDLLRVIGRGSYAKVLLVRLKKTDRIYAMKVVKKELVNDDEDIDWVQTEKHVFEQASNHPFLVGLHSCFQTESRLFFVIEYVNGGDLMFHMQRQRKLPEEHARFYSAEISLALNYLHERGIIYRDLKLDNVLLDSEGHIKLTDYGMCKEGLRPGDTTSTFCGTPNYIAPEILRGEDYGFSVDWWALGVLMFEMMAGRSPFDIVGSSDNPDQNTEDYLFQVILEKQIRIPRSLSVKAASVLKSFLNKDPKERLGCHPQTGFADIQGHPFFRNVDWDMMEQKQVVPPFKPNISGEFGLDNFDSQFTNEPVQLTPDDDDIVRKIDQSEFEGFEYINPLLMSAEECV
The conditions noted are these: at 0.1 µM.

For assay [3], the target named is T1, Protein kinase C iota type (Homo sapiens). The conditions noted are these: at 1 µM.
For assay [4], the target named is Protein kinase C theta type (Homo sapiens) (UniProt Q04759). The conditions noted are these: at 0.1 µM.
Sequence of Protein kinase C theta type (Homo sapiens) (Q04759 whole entry, looked up): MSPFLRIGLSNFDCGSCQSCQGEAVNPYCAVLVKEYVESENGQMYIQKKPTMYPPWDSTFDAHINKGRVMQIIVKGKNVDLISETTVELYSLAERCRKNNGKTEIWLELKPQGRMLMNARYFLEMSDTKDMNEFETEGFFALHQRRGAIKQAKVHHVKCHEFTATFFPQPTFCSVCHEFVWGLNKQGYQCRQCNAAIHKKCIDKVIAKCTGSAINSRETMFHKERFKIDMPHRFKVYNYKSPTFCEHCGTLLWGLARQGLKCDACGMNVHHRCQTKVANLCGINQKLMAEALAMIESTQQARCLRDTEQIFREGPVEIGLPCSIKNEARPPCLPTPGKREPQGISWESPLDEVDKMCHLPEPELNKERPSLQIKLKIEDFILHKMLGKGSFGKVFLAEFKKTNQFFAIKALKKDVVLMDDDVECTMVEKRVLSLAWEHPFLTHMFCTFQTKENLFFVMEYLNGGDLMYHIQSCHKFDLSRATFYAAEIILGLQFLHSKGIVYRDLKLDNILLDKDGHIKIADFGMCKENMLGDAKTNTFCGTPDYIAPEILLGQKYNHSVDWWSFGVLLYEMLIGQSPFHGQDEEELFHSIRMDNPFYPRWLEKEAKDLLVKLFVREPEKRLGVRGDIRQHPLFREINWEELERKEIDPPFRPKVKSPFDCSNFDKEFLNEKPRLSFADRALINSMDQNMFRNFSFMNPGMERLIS
For assay [5] the target is unchanged. The conditions noted are these: at 1 µM.
For assay [6], the target named is Protein kinase C beta type (Homo sapiens) (UniProt P05771). The conditions noted are these: at 0.1 µM.
Sequence of Protein kinase C beta type (Homo sapiens) (P05771 2-671 limits assumed): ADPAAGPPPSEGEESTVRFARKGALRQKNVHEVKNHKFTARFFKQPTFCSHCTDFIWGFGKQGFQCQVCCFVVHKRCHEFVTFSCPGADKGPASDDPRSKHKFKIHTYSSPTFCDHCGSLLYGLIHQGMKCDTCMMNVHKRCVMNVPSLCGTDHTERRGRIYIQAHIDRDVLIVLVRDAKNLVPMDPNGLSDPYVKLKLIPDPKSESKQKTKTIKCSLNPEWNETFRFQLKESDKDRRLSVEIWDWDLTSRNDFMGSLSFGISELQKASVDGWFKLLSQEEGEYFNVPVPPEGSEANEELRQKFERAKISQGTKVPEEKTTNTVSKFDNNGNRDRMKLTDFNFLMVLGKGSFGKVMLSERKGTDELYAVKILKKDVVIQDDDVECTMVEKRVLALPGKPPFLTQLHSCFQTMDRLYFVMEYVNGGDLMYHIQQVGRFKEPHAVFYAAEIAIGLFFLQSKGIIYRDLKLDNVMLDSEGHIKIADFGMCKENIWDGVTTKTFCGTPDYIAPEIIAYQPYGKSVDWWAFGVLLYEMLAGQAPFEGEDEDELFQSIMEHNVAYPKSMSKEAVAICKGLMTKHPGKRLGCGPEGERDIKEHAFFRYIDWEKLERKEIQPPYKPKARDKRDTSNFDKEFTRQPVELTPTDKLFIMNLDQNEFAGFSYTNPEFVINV
Assay [7] has the same target. The conditions noted are these: at 1 µM.
In assay [8] the target is T2, Serine/threonine-protein kinase D1 (Homo sapiens) (UniProt Q15139).
T2 sequence (whole entry): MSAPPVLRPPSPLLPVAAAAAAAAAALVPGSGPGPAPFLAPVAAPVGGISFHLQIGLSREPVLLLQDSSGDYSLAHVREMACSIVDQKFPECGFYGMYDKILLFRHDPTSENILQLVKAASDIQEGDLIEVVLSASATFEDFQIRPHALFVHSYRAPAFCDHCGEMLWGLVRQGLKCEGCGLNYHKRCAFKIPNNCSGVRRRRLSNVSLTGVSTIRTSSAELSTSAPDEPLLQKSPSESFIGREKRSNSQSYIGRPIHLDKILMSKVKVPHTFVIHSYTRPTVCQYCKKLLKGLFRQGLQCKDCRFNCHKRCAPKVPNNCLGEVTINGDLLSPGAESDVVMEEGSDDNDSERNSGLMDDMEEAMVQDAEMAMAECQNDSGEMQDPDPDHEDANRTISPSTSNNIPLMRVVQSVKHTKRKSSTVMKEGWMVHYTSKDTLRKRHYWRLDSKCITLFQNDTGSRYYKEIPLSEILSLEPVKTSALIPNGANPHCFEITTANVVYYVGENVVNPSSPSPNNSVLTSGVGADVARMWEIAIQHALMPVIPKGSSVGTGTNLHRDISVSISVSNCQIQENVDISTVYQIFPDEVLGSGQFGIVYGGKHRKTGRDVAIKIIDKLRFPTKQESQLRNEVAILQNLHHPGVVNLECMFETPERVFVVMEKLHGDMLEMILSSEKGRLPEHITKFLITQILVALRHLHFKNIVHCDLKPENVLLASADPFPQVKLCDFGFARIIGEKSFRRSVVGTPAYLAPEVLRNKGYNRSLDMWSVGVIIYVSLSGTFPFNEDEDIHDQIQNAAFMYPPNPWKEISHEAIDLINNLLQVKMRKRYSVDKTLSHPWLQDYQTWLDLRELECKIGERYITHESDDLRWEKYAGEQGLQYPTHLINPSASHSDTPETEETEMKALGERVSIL
The conditions noted are these: at 0.1 µM.

The target of assay [9] is T2, Serine/threonine-protein kinase D1 (Homo sapiens). The conditions noted are these: at 1 µM.
Assay [10] has as its target T3, Serine/threonine-protein kinase D2 (Homo sapiens) (UniProt Q9BZL6).
T3 sequence (whole entry): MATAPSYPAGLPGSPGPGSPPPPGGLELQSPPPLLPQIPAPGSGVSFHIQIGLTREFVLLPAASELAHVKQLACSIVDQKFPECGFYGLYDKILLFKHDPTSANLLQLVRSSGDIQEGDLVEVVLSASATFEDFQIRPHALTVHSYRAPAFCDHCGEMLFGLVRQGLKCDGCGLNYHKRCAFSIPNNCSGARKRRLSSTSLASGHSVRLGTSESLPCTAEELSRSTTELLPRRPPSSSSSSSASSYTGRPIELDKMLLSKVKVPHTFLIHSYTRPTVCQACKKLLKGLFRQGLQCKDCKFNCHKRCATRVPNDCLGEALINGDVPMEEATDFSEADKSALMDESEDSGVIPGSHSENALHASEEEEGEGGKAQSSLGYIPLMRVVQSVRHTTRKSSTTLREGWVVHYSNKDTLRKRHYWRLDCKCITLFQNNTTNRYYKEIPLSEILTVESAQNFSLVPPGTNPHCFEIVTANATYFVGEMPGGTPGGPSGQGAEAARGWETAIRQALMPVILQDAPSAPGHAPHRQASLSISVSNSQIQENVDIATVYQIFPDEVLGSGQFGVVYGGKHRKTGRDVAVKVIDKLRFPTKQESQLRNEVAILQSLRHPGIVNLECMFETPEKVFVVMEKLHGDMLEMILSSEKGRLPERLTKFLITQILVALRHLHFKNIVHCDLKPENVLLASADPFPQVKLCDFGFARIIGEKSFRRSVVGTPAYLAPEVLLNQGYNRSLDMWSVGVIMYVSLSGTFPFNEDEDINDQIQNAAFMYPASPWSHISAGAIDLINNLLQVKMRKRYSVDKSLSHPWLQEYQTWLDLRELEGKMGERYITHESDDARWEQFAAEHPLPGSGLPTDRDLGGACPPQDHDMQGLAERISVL
The conditions noted are these: at 0.1 µM.

In assay [11] the target is T3, Serine/threonine-protein kinase D2 (Homo sapiens). The conditions noted are these: at 1 µM.
The target in assay [12] is T4, Serine/threonine-protein kinase D3 (Homo sapiens) (UniProt O94806).
T4 sequence (whole entry): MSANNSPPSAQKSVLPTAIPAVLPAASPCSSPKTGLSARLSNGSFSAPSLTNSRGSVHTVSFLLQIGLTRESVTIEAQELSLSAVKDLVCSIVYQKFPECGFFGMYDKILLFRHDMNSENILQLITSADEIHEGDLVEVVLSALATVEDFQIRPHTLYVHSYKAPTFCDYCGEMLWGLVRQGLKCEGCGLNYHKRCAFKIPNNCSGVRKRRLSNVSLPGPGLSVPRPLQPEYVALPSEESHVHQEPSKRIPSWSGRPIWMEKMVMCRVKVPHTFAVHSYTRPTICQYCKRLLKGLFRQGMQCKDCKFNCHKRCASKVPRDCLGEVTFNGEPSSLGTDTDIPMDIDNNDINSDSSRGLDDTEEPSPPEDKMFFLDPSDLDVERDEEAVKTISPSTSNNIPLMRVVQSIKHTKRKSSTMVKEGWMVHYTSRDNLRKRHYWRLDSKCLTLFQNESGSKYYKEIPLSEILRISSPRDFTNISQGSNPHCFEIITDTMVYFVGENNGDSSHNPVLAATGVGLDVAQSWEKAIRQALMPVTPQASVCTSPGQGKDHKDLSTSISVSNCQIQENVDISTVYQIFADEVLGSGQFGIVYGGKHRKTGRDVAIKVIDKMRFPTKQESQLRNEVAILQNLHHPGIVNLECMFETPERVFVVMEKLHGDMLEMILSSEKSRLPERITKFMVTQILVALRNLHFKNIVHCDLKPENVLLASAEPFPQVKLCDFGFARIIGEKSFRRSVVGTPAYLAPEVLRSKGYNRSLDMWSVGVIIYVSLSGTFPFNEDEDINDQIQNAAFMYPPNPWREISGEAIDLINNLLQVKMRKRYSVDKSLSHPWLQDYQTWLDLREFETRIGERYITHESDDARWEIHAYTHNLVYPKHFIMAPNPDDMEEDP
The conditions noted are these: at 0.1 µM.

Assay [13] concerns the target T4, Serine/threonine-protein kinase D3 (Homo sapiens). The conditions noted are these: at 1 µM.
In assay [14] the target is T5, cGMP-dependent protein kinase 1 (Homo sapiens) (UniProt Q13976).
T5 sequence (whole entry): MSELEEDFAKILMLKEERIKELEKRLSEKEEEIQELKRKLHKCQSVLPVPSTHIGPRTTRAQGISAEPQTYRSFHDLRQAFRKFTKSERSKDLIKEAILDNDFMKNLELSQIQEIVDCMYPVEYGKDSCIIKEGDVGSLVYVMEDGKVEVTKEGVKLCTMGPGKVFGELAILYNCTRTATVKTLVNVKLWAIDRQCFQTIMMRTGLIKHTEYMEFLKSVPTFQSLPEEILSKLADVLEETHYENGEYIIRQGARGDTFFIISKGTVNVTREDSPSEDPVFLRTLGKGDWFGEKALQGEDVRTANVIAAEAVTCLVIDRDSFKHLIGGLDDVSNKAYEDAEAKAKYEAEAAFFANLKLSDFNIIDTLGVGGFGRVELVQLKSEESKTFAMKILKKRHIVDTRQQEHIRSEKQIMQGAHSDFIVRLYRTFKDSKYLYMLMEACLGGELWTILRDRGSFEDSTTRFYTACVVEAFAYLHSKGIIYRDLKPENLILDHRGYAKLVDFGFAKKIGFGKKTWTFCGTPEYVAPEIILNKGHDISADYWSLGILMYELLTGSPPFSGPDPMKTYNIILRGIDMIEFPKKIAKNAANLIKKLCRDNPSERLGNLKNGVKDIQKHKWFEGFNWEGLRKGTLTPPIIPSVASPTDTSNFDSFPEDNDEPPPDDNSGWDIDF
The conditions noted are these: at 0.1 µM.

Assay [15] has as its target T5, cGMP-dependent protein kinase 1 (Homo sapiens). The conditions noted are these: at 1 µM.
The target in assay [16] is T6, cGMP-dependent protein kinase 2 (Homo sapiens) (UniProt Q13237).
T6 sequence (whole entry): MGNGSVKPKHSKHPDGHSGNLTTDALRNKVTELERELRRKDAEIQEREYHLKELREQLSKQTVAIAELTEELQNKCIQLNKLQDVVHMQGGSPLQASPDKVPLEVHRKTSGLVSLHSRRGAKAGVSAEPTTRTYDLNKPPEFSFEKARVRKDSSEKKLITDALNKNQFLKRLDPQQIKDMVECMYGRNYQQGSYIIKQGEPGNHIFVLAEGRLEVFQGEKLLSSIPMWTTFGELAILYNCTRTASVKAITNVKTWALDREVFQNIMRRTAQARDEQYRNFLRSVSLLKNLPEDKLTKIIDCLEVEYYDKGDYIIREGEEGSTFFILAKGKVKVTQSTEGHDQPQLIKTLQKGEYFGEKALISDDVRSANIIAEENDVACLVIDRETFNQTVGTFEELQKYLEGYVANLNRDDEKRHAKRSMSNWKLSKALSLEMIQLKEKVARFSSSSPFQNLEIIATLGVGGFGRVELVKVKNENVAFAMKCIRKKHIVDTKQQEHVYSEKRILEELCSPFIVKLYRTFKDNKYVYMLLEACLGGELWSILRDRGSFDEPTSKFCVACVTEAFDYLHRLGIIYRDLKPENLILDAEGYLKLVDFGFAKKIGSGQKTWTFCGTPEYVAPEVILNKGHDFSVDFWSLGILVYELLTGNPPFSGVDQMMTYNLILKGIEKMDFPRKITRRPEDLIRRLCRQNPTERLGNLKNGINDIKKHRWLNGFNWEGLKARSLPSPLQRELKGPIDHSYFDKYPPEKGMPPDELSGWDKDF
The conditions noted are these: at 0.1 µM.

Assay [17] addresses T6, cGMP-dependent protein kinase 2 (Homo sapiens). The conditions noted are these: at 1 µM.
Assay [18] has as its target T7, cAMP-dependent protein kinase catalytic subunit PRKX (Homo sapiens) (UniProt P51817).
T7 sequence (whole entry): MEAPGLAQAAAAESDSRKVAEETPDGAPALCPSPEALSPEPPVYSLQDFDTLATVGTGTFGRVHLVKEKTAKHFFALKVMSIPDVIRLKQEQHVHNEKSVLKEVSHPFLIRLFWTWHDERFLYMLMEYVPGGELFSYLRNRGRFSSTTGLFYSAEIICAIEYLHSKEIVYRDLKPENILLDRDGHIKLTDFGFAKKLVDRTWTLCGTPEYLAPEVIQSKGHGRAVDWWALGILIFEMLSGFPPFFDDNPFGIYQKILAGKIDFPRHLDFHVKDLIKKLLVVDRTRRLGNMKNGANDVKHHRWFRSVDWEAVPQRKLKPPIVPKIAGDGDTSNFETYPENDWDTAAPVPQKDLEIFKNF
The conditions noted are these: at 0.1 µM.

The target of assay [19] is T7, cAMP-dependent protein kinase catalytic subunit PRKX (Homo sapiens). The conditions noted are these: at 1 µM.
For assay [20], the target named is Rho-associated protein kinase 1 (Homo sapiens) (UniProt Q13464). The conditions noted are these: at 0.1 µM.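 Further: values are mean percent inhibition of ROCK1.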
Sequence of Rho-associated protein kinase 1 (Homo sapiens) (Q13464 2-1354 limits assumed): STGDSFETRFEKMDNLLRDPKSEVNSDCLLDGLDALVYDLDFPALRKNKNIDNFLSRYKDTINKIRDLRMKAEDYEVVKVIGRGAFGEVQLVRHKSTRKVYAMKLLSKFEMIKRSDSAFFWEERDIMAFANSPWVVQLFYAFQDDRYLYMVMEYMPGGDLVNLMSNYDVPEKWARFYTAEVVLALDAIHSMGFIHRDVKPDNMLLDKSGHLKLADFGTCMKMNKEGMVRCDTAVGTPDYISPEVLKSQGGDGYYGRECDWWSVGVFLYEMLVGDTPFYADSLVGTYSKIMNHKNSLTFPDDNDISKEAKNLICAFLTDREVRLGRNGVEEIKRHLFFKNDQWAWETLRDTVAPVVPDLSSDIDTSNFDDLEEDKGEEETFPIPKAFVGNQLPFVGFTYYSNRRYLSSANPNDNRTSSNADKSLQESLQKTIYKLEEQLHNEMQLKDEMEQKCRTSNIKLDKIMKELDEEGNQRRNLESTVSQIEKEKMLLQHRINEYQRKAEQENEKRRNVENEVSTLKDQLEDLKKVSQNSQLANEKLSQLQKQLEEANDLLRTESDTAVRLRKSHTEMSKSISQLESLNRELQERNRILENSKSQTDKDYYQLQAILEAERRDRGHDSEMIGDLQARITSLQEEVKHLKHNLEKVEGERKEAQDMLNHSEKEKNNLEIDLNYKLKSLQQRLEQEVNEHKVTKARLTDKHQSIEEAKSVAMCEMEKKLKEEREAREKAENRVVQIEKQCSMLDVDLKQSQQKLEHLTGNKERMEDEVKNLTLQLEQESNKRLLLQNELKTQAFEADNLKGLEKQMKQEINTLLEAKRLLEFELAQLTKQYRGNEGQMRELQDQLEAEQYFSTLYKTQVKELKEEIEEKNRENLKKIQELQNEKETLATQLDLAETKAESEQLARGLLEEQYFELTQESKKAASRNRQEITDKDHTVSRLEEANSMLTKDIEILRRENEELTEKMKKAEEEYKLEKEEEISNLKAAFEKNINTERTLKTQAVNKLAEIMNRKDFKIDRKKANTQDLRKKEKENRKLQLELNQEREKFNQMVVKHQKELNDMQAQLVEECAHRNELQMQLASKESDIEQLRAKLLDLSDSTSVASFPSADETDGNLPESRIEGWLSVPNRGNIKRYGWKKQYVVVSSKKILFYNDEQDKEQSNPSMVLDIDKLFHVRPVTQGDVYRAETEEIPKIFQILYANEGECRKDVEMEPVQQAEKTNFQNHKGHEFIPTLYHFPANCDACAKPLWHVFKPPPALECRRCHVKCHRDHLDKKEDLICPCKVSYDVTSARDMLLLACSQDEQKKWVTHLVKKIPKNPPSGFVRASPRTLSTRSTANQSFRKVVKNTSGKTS

SMILES strings stand for the structures.

As to `NC(=O)Cc1ccccc1Oc1nccc(-c2c(-c3ccc(F)cc3)ncn2C2CCNCC2)n1`, the inhibition in assay [1] was 0.76%; in assay [2], 0%; in assay [3], 0.16%; in assay [4], 0.43%; in assay [5], -0.38%; in assay [6] it was 1.22%. In addition, the inhibition was 3.91% in assay [7]; 4.86% in assay [8]; 8.87% in [9]; 4.63% in [10]; 9.53% in assay [11]; 3.95% in assay [12]. For the same compound, the inhibition in [13] is 8.49%; in [14] it was 1.82%; in assay [15], 3.89%; in [16], 0.97%; in assay [17], 4.38%; in assay [18], -0.25%. The inhibition in assay [19] was -1.31%; in assay [20] it was 0.15%.

On to `FC(F)(F)c1cccc(Nc2nccc(-c3cnn4nc(-c5ccccc5)ccc34)n2)c1`, for which the inhibition is 1.78% in assay [1]; 0.68% in [2]; 0.06% in [3]; 1.79% in [4]; 2.39% in [5]; 1.28% in assay [6]. Further, the inhibition was found to be 1.35% in assay [7]; 2.1% in assay [8]; 3.92% in assay [9]; 1.86% in assay [10]; 1.49% in assay [11]; 1.55% in assay [12]. Also, the inhibition in assay [13] was 2.61%; in assay [14], 1.17%; in [15], -0.32%; in assay [16], 1.44%; in [17], -1.07%; in assay [18], 1.18%. Also, the inhibition was 0.74% in assay [19] and 0.77% in assay [20].

A word on the inhibition: it is the change of the read-out against control, counted positive when it falls.
